Assay outcomes (PubChem)
Shown are actives, neighbours in structure and some others; about 3.3% of the full set was active somewhere.
Jurkat NFkB inh: inhibitors of the PMA/ionomycin-induced NF-kB reporter in Jurkat cells. inhibition, % at 4 µM. 330,000 tested, 0.53% active. PMA/ionomycin-induced NF-kB luciferase reporter, luminescence. AID 435003; in the data active means inhibition above about 50%
esBAF inh: inhibitors of esBAF chromatin remodeling in mouse ES cells; AID 602393; Bmi1-luciferase knock-in reporter, 24 h; 100% = twice the neutral-well signal; reporter increase, % at 12.5 µM; 350,000 tested, 2% active; in the data active means activation above about 40%;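 further: 0% = median of the plate's neutral control wells and 100% = double that signal; a rise in the Bmi1 reporter signal indicates esBAF inhibition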
SMARCA2 act: increases SMARCA2 function in MMTV reporter cells; 370,000 tested, 1% active; AID 652017; MG213 cells, MMTV-luciferase reporter, dexamethasone, overnight; activation, % at 9.1 µM; in the data active means activation above about 7.8%;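 further: 0% = vehicle wells and 100% = reference activator wells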
697 NFkB inh: inhibitors of the PMA/ionomycin-induced NF-kB reporter in 697 B cells. 330,000 tested, 0.33% active. inhibition, % at 4 µM. 697 B-cell NF-kB luciferase reporter, 16 h; in the data active means inhibition above about 35%
Gli-Sufu block: blocks Gli-Sufu signaling in a luciferase reporter. inhibition, % at 5 µM. AID 588413. Sufu-KO-LIGHT fibroblasts, Gli luciferase reporter luminescence. 340,000 tested, 0.74% active;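 active means inhibition above about 55%, limit read from the data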;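 further: 0% = DMSO-treated cells and 100% = wells with medium but no cells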
Jurkat NFkB conf: lowers PMA/ionomycin-induced NF-kB signal in Jurkat cells; shares compounds with Jurkat NFkB inh; Jurkat NF-kB luciferase, 16 h; inhibition, % at 4 µM; 2,700 tested, 27% active; AID 435020;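 active means inhibition reaching about 45% at 4 µM in either replicate, limit read from the data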;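 further: plate controls were PMA/ionomycin stimulated DMSO wells for no effect and unstimulated DMSO wells for full effect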
An asterisk follows results filed as active; ? = inconclusive; . = no result given.

SMILES | Jurkat NFkB inh | esBAF inh | SMARCA2 act | 697 NFkB inh | Gli-Sufu block | Jurkat NFkB conf
CC1CCN(c2c(NCc3ccc(C(=O)N(C)C4CCCCC4)cc3)c(=O)c2=O)CC1 | 6 | -6 | 3 | 14 | -3 | .
COc1cc(NC(=O)C2CC(c3c(F)cccc3Cl)=NO2)c(OC)cc1Cl (stereo not given) | 0 | -4 | 0 | 2 | -1 | .
CCC(=O)N(C)C[C@@H]1Oc2ncc(C#CC(C)(C)O)cc2C(=O)N([C@@H](C)CO)C[C@H]1C | . | 4 | . | . | . | .
C[C@H]1CN([C@@H](C)CO)C(=O)c2cccc(NC(=O)C3CCCCC3)c2O[C@@H]1CN(C)Cc1ccccc1 | . | -4 | . | . | . | .
C[C@@H]1CN([C@H](C)CO)C(=O)Cc2cc(NC(=O)C3CC3)ccc2O[C@H]1CN(C)S(=O)(=O)c1cn(C)cn1 | . | 1 | . | . | . | .
O=C(NCCCCNC(=O)c1ccc(F)cc1)c1ccc(F)cc1 | 6 | 1 | -1 | -8 | 9 | .
O=C(NCc1ccc(Cl)cc1)c1cc([N+](=O)[O-])ccc1Cl | 60* | . | 0 | 15 | -11 | 12
C[C@@H]1CN([C@H](C)CO)C(=O)c2cc(NS(=O)(=O)c3cccs3)ccc2O[C@@H](C)CCCCO[C@@H]1CN(C)S(=O)(=O)c1ccc(F)cc1 | . | 8 | . | . | . | .
O=c1c2ccc(F)cc2sn1-c1ccccc1 | . | 22 | 4 | . | . | .
C[C@H](CO)N1C[C@H](C)[C@@H](CN(C)S(=O)(=O)c2cn(C)cn2)OCCCC[C@H](C)Oc2ccc(NC(=O)NC3CCCCC3)cc2C1=O | . | 0 | . | . | . | .
CCCNC(=O)C[C@H]1CC[C@@H]2[C@@H](COc3ccc(NC(=O)Nc4c(C)noc4C)cc3C(=O)N2C)O1 | . | -10 | . | . | . | .
Cc1ccc(Cc2c(-c3ccccc3)nc3ccc(Br)cn23)cc1 | . | 32 | 0 | . | . | .
CC(=O)NC(=S)Nc1ccc(NC(=O)c2cccs2)cc1 | -16 | . | 3 | -14 | -45 | .
COc1ccc(-c2cc3cccc(OC)c3oc2=O)cc1 | -87 | -10 | 3 | -216 | -103 | .
Cc1ccc2cccc(NS(=O)(=O)c3ccccc3)c2n1 | 99* | . | 5 | -8 | 54 | 43
CCN(CC)c1ccc(NC(=O)c2ccc(Br)o2)cc1 | -153 | 43* | 4 | -91 | -94 | -63
C[C@@H]1CN([C@@H](C)CO)C(=O)c2cc(NC(=O)Nc3ccc4c(c3)OCO4)ccc2O[C@@H](C)CCCCO[C@@H]1CN(C)C(=O)c1ccccc1 | . | -5 | . | . | . | .
CCOCCCNC(=O)c1cc2c(=O)n3cccc(C)c3nc2n1C | 58* | 3 | 0 | -12 | 0 | 44
COc1ccc(-c2cc(C(=O)Nc3cc(C)ccc3O)no2)cc1 | 62* | 22 | 1 | -143 | -42 | -34
Cc1ccc(O)c(-c2cc(-c3ccc(F)cc3)no2)c1 | -193 | 2 | 5 | -230 | 35 | -144
COc1ccc(NC(=O)c2ccccn2)cc1OC | -32 | . | 3 | -28 | -56 | .
CN(NC(=O)c1ccc(Cl)cc1)c1nc(-c2ccccc2)nnc1C(F)(F)F | -2 | -2 | 0 | 3 | 0 | .
Cc1ccccc1S(=O)(=O)Cc1ccc(C(=O)N2CCN(c3cccc(C)c3C)CC2)o1 | 51* | -14 | -5 | -82 | 2 | 29
CCN1C=CC(=C2C(=O)c3ccccc3C2=O)C=C1 | 54* | -83 | -5 | 5 | 59* | 45*
Cc1ccc(C(=O)/C=C/Nc2ccc([N+](=O)[O-])cc2Br)cc1 | -165 | ? | 5 | -187 | -94 | -41
SMILES | Jurkat NFkB inh | esBAF inh | SMARCA2 act | 697 NFkB inh | Gli-Sufu block | Jurkat NFkB conf
CCN1C/C(=C/c2ccc(OC)c(O)c2)C(=O)/C(=C/c2ccc(OC)c(O)c2)C1 | 89* | . | 1 | -118 | -4 | 44*
Cc1cc2c(cc1C)C(c1cc(Br)ccc1F)CC(=O)N2 (stereo not given) | 57* | . | -4 | -27 | -5 | 16
FC(F)(F)c1nnc2c(Sc3ccc(Cl)cc3)nc3ccccc3n12 | 74* | . | -3 | 8 | 20 | 5
COC(=O)[C@H]1[C@H](CO)[C@H]2Cn3c(ccc(C4=CCCCC4)c3=O)[C@H]2N1C(=O)C1CC1 | . | 0 | . | . | . | .
O=C(NC(=S)Nc1cccc(Cl)c1N1CCCCC1)c1ccc2c(c1)OCCO2 | 50* | . | -2 | -29 | -3 | 2
Cc1ccc(S(=O)(=O)Nc2ccc3c(c2)C(=O)N([C@@H](C)CO)C[C@H](C)[C@@H](CN(C)Cc2ccncc2)OCCCC[C@@H](C)O3)cc1 | . | -2 | . | . | . | .
CC(=O)c1ccc(NC(=O)Nc2ccc(Cl)cc2)cc1 | -153 | 66* | 4 | -128 | -67 | -84
CSc1nc(C)cc(OCC(=O)N/N=C/c2ccccc2O)n1 | 52* | . | -5 | -52 | 5 | 18
Cc1ccccc1NC1=C/C(=N\S(=O)(=O)c2cccs2)c2ccccc2C1=O | 51* | -74 | -6 | -171 | 42 | 84*
Cc1c(C(=O)OCC(C)C)[nH]c2c1C(=O)CC(c1ccco1)C2 (stereo not given) | 65* | -48 | -3 | -29 | 44 | 6
CCOc1ccc(S(=O)(=O)NCc2ccccn2)cc1NC(=O)c1ccccc1F | 54* | -10 | 1 | 11 | 21 | 45
CN(C)CCNC(=O)c1cc2c(s1)-c1ccc(Cl)cc1SC2 | 62* | 0 | -7 | -21 | 14 | 1
C[C@@H]1CCCCO[C@@H](CN(C)C(=O)NC2CCCCC2)[C@H](C)CN([C@@H](C)CO)C(=O)c2cc(NS(=O)(=O)c3cn(C)cn3)ccc2O1 | . | 7 | . | . | . | .
COc1cc2c(c(OC)c1OC)-c1ccc(OC)c(=O)cc1C(NC(C)=O)CC2 (stereo not given) | 63* | -12 | 3 | -149 | 45 | 60*
C[C@H]1CN([C@@H](C)CO)S(=O)(=O)c2ccc(C3=CCCCC3)cc2O[C@H]1CN(C)S(=O)(=O)c1cn(C)cn1 | . | -4 | . | . | . | .
CCN1CCN(Cc2ccc(NC(=O)c3ccc(C)c(NC(=O)C(=O)c4c[nH]c5ccccc45)c3)cc2C(F)(F)F)CC1 | 95* | -86 | 0 | 0 | 27 | 24
CCCCCn1c(=O)[nH]c2cc(C(=O)NC3CCN(Cc4ccccc4)CC3)ccc2c1=O | 51* | 7 | 0 | -54 | 8 | 36
COc1cccc(-c2cc(C(=O)N3CCCCCC3)no2)c1 | -144 | -21 | 1 | -151 | -105 | .
C[C@H]1CN([C@@H](C)CO)C(=O)c2cc(C3=CCCCC3)cnc2O[C@H]1CN(C)C(=O)Nc1ccccc1 | . | -3 | . | . | . | .
COc1ccc(/C=C/C(=O)c2cc(F)ccc2OC(=O)c2ccccc2C)cc1OC | 60* | . | 0 | -98 | 42 | 9
N/C(=N\OC(=O)c1ccc(Cl)cc1)c1ccn[nH]1 | -166 | -27 | 2 | -155 | -79 | -59
COc1cc(SC)ccc1C(=O)Nc1cccc(C)n1 | -153 | 45* | 4 | -153 | -83 | -69
Cc1nn(C)c(C)c1CNC(=O)Nc1ccc2c(c1)OCO2 | -28 | 26 | 3 | -19 | -25 | .
c1ccc(CSc2ccc(-c3ccccn3)nn2)cc1 | -160 | 11 | 0 | -187 | -115 | -87
O=C(/C=C/Nc1cccc([N+](=O)[O-])c1)c1cccs1 | -158 | 73* | 4 | -120 | -10 | -79
